Measured values as given in PubChem BioAssay AID1159580 (chemical genetic matrix, 2015).
Hit rate of the full screen: of about 5,500 compounds, about 2,000 (36%) were called active. Not shown: some 18% with an inconclusive outcome. Rule as the data show it: active = normalized growth mostly below about 0.91 (no sharp cut-off); inconclusive = no clear call, values can overlap the other calls; inactive = mostly above about 0.92. The list shows a part of the results.

Assay: chemical genetic growth profiling, strain panel (AID 1159580);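 also: tested at 20 µM; growth read once vehicle control cultures reached saturation at 30 °C; 1 = growth at the plate median or of vehicle wells; lower values mean less growth of the strain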
Conditions: growth OD

Measured: normalized growth

C[C@H]1[C@H](C)CC[C@]2(C(=O)O)CC[C@]3(C)C(=CCC4[C@@]5(C)C[C@@H](O)[C@H](O)[C@@](C)(CO)C5[C@H](O)C[C@]43C)[C@H]12 (stereo partly drawn)
inactive: S. cerevisiae deletion strains, locus YJR066W, strain TOR1, active compounds read low 0.909 | S. cerevisiae deletion strains, locus YKL160W, strain elf1, active compounds read low 0.958 | S. cerevisiae deletion strains, locus YKR026C, strain gcn3, active compounds read low 0.962 | S. cerevisiae deletion strains, locus YKR091W, strain srl3, active compounds read low 0.965 | S. cerevisiae deletion strains, locus YLL001W, strain dnm1, active compounds read low 0.964 | S. cerevisiae deletion strains, locus YLL026W, active compounds read low 0.97 | S. cerevisiae deletion strains, locus YLL041C, strain sdh2, active compounds read low 0.966 | S. cerevisiae deletion strains, locus YLR027C, strain aat2, active compounds read low 0.96 | S. cerevisiae deletion strains, locus YLR039C, strain RIC1, active compounds read low 0.799 | S. cerevisiae deletion strains, locus YLR058C, strain SHM2, active compounds read low 0.993 | S. cerevisiae deletion strains, locus YLR102C, strain apc9, active compounds read low 0.976 | S. cerevisiae deletion strains, locus YLR221C, strain rsa3, active compounds read low 0.922 | S. cerevisiae deletion strains, locus YLR258W, strain gsy2, active compounds read low 0.968 | S. cerevisiae deletion strains, locus YLR262C, strain YPT6 (second series), active compounds read low 0.919 | S. cerevisiae deletion strains, locus YLR262C, strain YPT6, active compounds read low 0.872 | S. cerevisiae deletion strains, locus YLR268W, strain sec22, active compounds read low 0.932 | S. cerevisiae deletion strains, locus YLR320W, strain mms22, active compounds read low 0.928 | S. cerevisiae deletion strains, locus YLR330W, strain CHS5, active compounds read low 0.958 | S. cerevisiae deletion strains, locus YLR342W, strain FKS1 (second series), active compounds read low 0.915 | S. cerevisiae deletion strains, locus YLR342W, strain FKS1, active compounds read low 0.982 | S. cerevisiae deletion strains, locus YLR357W, strain rsc2, active compounds read low 0.921 | S. cerevisiae deletion strains, locus YLR370C, strain arc18, active compounds read low 0.967 | S. cerevisiae deletion strains, locus YLR371W, strain rom2, active compounds read low 0.921 | S. cerevisiae deletion strains, locus YLR384C, strain iki3, active compounds read low 0.964 | S. cerevisiae deletion strains, locus YLR418C, strain cdc73, active compounds read low 0.901 | S. cerevisiae deletion strains, locus YML016C, strain PPZ1, active compounds read low 0.99 | S. cerevisiae deletion strains, locus YML032C, strain rad52, active compounds read low 0.959 | S. cerevisiae deletion strains, locus YML120C, strain ndi1, active compounds read low 0.951 | S. cerevisiae deletion strains, locus YML124C, strain tub3, active compounds read low 0.963 | S. cerevisiae deletion strains, locus YMR058W, strain fet3, active compounds read low 0.972 | S. cerevisiae deletion strains, locus YMR078C, strain ctf18, active compounds read low 0.979 | S. cerevisiae deletion strains, locus YMR125W, strain sto1, active compounds read low 0.966 | S. cerevisiae deletion strains, locus YMR129W, active compounds read low 0.962 | S. cerevisiae deletion strains, locus YMR205C, strain PFK2, active compounds read low 0.909 | S. cerevisiae deletion strains, locus YMR223W, strain ubp8, active compounds read low 0.905 | S. cerevisiae deletion strains, locus YMR231W, strain pep5, active compounds read low 0.978 | S. cerevisiae deletion strains, locus YMR307W, strain GAS1, active compounds read low 0.6 | S. cerevisiae deletion strains, locus YNL067W, strain RPL9B, active compounds read low 0.942 | S. cerevisiae deletion strains, locus YNL071W, strain lat1, active compounds read low 0.973 | S. cerevisiae deletion strains, locus YNL183C, strain NPR1, active compounds read low 0.905 | S. cerevisiae deletion strains, locus YNL209W, strain ssb2, active compounds read low 0.961 | S. cerevisiae deletion strains, locus YNL233W, strain BNI4, active compounds read low 0.927 | S. cerevisiae deletion strains, locus YNL248C, strain rpa49, active compounds read low 0.964 | S. cerevisiae deletion strains, locus YNL250W, strain rad50, active compounds read low 0.98 | S. cerevisiae deletion strains, locus YNL307C, strain MCK1, active compounds read low 0.994 | S. cerevisiae deletion strains, locus YNL322C, strain KRE1 (second series), active compounds read low 0.98 | S. cerevisiae deletion strains, locus YNL322C, strain KRE1, active compounds read low 0.984 | S. cerevisiae deletion strains, locus YNR049C, strain mso1, active compounds read low 0.987 | S. cerevisiae deletion strains, locus YOL006C, strain TOP1, active compounds read low 0.915 | S. cerevisiae deletion strains, locus YOL012C, strain htz1 0.605 | S. cerevisiae deletion strains, locus YOL147C, strain pex11, active compounds read low 0.985 | S. cerevisiae deletion strains, locus YOR001W, strain rrp6, active compounds read low 0.907 | S. cerevisiae deletion strains, locus YOR061W, strain CKA2, active compounds read low 0.994 | S. cerevisiae deletion strains, locus YOR069W, strain VPS5, active compounds read low 0.998 | S. cerevisiae deletion strains, locus YOR070C, strain gyp1, active compounds read low 0.966 | S. cerevisiae deletion strains, locus YOR080W, strain dia2, active compounds read low 0.967 | S. cerevisiae deletion strains, locus YOR083W, strain WHI5, active compounds read low 0.954 | S. cerevisiae deletion strains, locus YOR106W, strain vam3, active compounds read low 0.972 | S. cerevisiae deletion strains, locus YOR136W, strain idh2, active compounds read low 0.931 | S. cerevisiae deletion strains, locus YOR144C, strain elg1, active compounds read low 0.958 | S. cerevisiae deletion strains, locus YOR184W, strain ser1, active compounds read low 0.946 | S. cerevisiae deletion strains, locus YOR231W, strain MKK1, active compounds read low 0.982 | S. cerevisiae deletion strains, locus YOR265W, strain rbl2, active compounds read low 0.98 | S. cerevisiae deletion strains, locus YOR270C, strain vph1, active compounds read low 0.851 | S. cerevisiae deletion strains, locus YOR290C, strain snf2, active compounds read low 0.971 | S. cerevisiae deletion strains, locus YOR316C, strain cot1, active compounds read low 0.962 | S. cerevisiae deletion strains, locus YPL051W, strain arl3, active compounds read low 0.959 | S. cerevisiae deletion strains, locus YPL055C, strain LGE1, active compounds read low 0.938 | S. cerevisiae deletion strains, locus YPL078C, strain atp4, active compounds read low 0.984 | S. cerevisiae deletion strains, locus YPL106C, strain sse1, active compounds read low 0.895 | S. cerevisiae deletion strains, locus YPL240C, strain hsp82, active compounds read low 0.953 | S. cerevisiae deletion strains, locus YPL241C, strain CIN2, active compounds read low 1 | S. cerevisiae deletion strains, locus YPL256C, strain CLN2, active compounds read low 0.958 | S. cerevisiae deletion strains, locus YPR119W, strain clb2, active compounds read low 0.978 | S. cerevisiae deletion strains, locus YPR141C, strain kar3, active compounds read low 0.974 | S. cerevisiae deletion strains, locus YPR163C, strain tif3, active compounds read low 0.969 | S. cerevisiae deletion strains, locus YPR167C, strain met16, active compounds read low 0.974 | S. cerevisiae deletion strains, strain wtn01, active compounds read low 0.94 | S. cerevisiae strains, strain wild type, active compounds read low 0.961
active: S. cerevisiae deletion strains, locus YKL009W, strain mrt4, active compounds read low 1.55 [resistant] | S. cerevisiae deletion strains, locus YKL068W, active compounds read low 1.23 [resistant] | S. cerevisiae deletion strains, locus YKL085W, strain MDH1 (second series), active compounds read low 1.3 [resistant] | S. cerevisiae deletion strains, locus YKL085W, strain MDH1, active compounds read low 1.3 [resistant] | S. cerevisiae deletion strains, locus YKR001C, strain vps1, active compounds read low 0.855 | S. cerevisiae deletion strains, locus YLR113W, strain HOG1, active compounds read low 0.673 | S. cerevisiae deletion strains, locus YNL271C, strain bni1, active compounds read low 0.907 | S. cerevisiae deletion strains, locus YNL298W, strain CLA4, active compounds read low 0.869 | S. cerevisiae deletion strains, locus YNR052C, strain pop2, active compounds read low 0.914
